Test [1] concerns Plasmodium falciparum Sir2 (PF13_0152, Sir2A). In words: Plasmodium falciparum Sir2A binding compounds – biochemical, small-molecule microarray, 635 nm fluorescence, primary screen (AID 1098).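 Further: score merges spot fluorescence intensity with its signal-to-noise ratio.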 The conditions noted are these: fluorescence 635 nm, higher = more signal.
Test [2] is described as follows: probe aDKK1 binding to arrayed compounds – biochemical, biotinylated probe, 635/667 nm fluorescence, primary screen (AID 1099).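 Further: score merges 667nm spot fluorescence with signal to noise across triplicate slides.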 Conditions: small-molecule microarray, higher = more signal.
Test [3] can be described thus: probe aCHRDL2 binding to arrayed compounds – biochemical, biotinylated probe, 635/667 nm fluorescence, primary screen (AID 1100). Conditions: small-molecule microarray, higher = more signal.
Test [4] can be described thus: change in splice reporter luminescence, either direction, cell-based, HEK293, spliceosome inhibition project, primary screen (AID 1101).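 Further: HEK293 cells carrying a splicing-competent luciferase reporter gene; test concentration not given here.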 Conditions: HEK293 splicing luciferase reporter, 24 h, higher = more signal, called active from +8 up or from −8 down.
Test [5] addresses Fibroblast growth factor 10 (Homo sapiens) (UniProt O15520). Kind of test: compounds binding fibroblast growth factor 10 – biochemical, small-molecule microarray, 635 nm fluorescence, primary screen (AID 1102). Conditions: FGF10 binding, fluorescence 635 nm, higher = more signal.
Test [6] concerns glycogen synthase kinase-3 (GSK3A per assay name; protocol says GSK3B). Kind of test: compounds binding glycogen synthase kinase-3 – biochemical, small-molecule microarray, 635 nm fluorescence, GSK3A, primary screen (AID 1103). Further: the record names both GSK3A and GSK3B. Conditions: fluorescence 635 nm, higher = more signal.
The target in test [7] is Epidermal growth factor receptor (Homo sapiens) (UniProt P00533). Kind of test: compounds binding epidermal growth factor receptor – biochemical, small-molecule microarray, 635 nm fluorescence, primary screen (AID 1104).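 Further: score merges 667 nm emission intensity with spot signal to noise over triplicate slides.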 Conditions: EGFR binding, higher = more signal.
In test [8] the target is Follistatin-related protein 3 (Homo sapiens) (UniProt O95633). Kind of test: compounds binding follistatin-related protein 3 – biochemical, small-molecule microarray, 635 nm fluorescence, primary screen (AID 1105).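 Further: score merges emission near 667 nm and signal to noise per printed spot across three slides.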 The conditions noted are these: FSTL3 binding, higher = more signal.
The target of test [9] is Dickkopf-related protein 1 (Homo sapiens) (UniProt O94907). In words: small molecules binding DKK1 protein – biochemical, small-molecule microarray, 635 nm fluorescence scan, primary screen (AID 1106).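 Further: score merges emission near 667 nm with signal to noise over three replicate slides.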 Conditions: higher = more signal.
The test system of test [10] is Inhibin beta A chain (activin A). In words: small molecules binding activin A – biochemical, small-molecule microarray, 635 nm fluorescence scan, primary screen (AID 1107).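 Further: mouse activin A protein probed at 4.33 µg/mL on printed slides; score merges bound-protein fluorescence near 667 nm with spot signal-to-noise.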 The conditions noted are these: INHBA, higher = more signal.
The test system of test [11] is Human papillomavirus type 1a protein E7 (residues 44-93). Kind of test: small molecules binding HPV E7 44-93 – biochemical, small-molecule microarray, residues 44-93, 635 nm fluorescence, primary screen (AID 1108).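 Further: E7 fragment applied at 1 µg/mL in TBST for 1 h at 4 C; score combines spot fluorescence with its signal to noise ratio.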 The conditions noted are these: fluorescence 635 nm, higher = more signal.
The nature of test [12]: hepatitis C replication reporter changes, two-sided – Huh7 cells, luciferase reporter, HCV replication inhibitor project, primary screen (AID 1109).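 Further: huh7 hepatoma cells harbouring a luciferase neomycin HCV replicon reporter; luciferase luminescence as measure of HCV replicon replication; test concentration not given here.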 Conditions: Huh7 HCV replicon luciferase reporter, 48 h; higher = more signal.
In test [13] the target is Left-right determination factor 2 (Homo sapiens) (UniProt O00292). In words: small molecules binding LEFTY2 protein – biochemical, small-molecule microarray, 635 nm fluorescence scan, primary screen (AID 1110). Conditions: higher = more signal.
In test [14] the target is Calmodulin-1 (Homo sapiens) (UniProt P0DP23). Kind of test: small molecules binding calmodulin-1 with EGTA – biochemical, small-molecule microarray, Cy5-labelled CALM1, profiling panel (AID 1111).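 Further: labelled calmodulin applied in Tris saline Tween buffer holding calcium plus EGTA and DTT.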 Conditions: Cy5-CALM1 binding fluorescence, higher = more signal.
The target is the same in test [15]. In words: small molecules binding Ca-loaded calmodulin-1 – biochemical, small-molecule microarray, Cy5-labelled CALM1, plus calcium, artefact control for SMM control-protein annotation, profiling panel (AID 1112).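 Further: score merges spot fluorescence with signal to noise from triplicate slides.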 The conditions noted are these: Cy5-CALM1 binding fluorescence, higher = more signal.
Test [16] is described as follows: probe aWnt5a binding to arrayed compounds – biochemical, biotinylated probe, 635/667 nm fluorescence, primary screen (AID 1113).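 Further: score merges 667 nm fluorescence intensity with signal-to-noise per printed feature.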 Conditions: small-molecule microarray, higher = more signal.
A short description of test [17]: probe aShh binding to arrayed compounds – biochemical, biotinylated probe, 635/667 nm fluorescence, primary screen (AID 1114).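 Further: probe is biotin-labelled aShh protein from a stem cell growth factor screen; measures binding of labelled protein to compounds printed on the slide; score merges feature fluorescence at 667 nm with signal-to-noise.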 The conditions noted are these: small-molecule microarray, higher = more signal.
The nature of test [18]: probe aNog binding to arrayed compounds – biochemical, biotinylated probe, 635/667 nm fluorescence, primary screen (AID 1115).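 Further: probe is biotinylated aNog protein used at 0.15 µg/mL for 1 h at 4 C; z-score combines 667 nm fluorescence of each spot with its signal to noise.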 Conditions: small-molecule microarray, higher = more signal.
The target in test [19] is Torsin-1A-interacting protein 1 (Homo sapiens) (UniProt Q5JTV8). Kind of test: compound microarray binding of lysate hLAP1 – cell lysate, small-molecule microarray, COS7 lysate, 635/667 nm fluorescence, primary screen (AID 1116). Conditions: 635 nm fluorescence, higher = more signal.
Test [20] deals with Alpha-bungarotoxin (Bungarus multicinctus) (UniProt P60615). In words: compounds binding labelled alpha-BTX control protein – biochemical, small-molecule microarray, Alexa647 label, 635/667 nm fluorescence, artefact control for SMM control protein annotation, profiling panel (AID 1117). The conditions noted are these: alpha-BTX-A647 binding fluorescence, higher = more signal.

Activity calls are given as the source filed them.

Sequence of Alpha-bungarotoxin (Bungarus multicinctus) (P60615 whole entry, looked up): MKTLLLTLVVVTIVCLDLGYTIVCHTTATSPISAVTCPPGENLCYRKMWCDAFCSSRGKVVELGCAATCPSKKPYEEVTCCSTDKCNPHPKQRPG
Sequence of Epidermal growth factor receptor (Homo sapiens) (P00533 whole entry, looked up): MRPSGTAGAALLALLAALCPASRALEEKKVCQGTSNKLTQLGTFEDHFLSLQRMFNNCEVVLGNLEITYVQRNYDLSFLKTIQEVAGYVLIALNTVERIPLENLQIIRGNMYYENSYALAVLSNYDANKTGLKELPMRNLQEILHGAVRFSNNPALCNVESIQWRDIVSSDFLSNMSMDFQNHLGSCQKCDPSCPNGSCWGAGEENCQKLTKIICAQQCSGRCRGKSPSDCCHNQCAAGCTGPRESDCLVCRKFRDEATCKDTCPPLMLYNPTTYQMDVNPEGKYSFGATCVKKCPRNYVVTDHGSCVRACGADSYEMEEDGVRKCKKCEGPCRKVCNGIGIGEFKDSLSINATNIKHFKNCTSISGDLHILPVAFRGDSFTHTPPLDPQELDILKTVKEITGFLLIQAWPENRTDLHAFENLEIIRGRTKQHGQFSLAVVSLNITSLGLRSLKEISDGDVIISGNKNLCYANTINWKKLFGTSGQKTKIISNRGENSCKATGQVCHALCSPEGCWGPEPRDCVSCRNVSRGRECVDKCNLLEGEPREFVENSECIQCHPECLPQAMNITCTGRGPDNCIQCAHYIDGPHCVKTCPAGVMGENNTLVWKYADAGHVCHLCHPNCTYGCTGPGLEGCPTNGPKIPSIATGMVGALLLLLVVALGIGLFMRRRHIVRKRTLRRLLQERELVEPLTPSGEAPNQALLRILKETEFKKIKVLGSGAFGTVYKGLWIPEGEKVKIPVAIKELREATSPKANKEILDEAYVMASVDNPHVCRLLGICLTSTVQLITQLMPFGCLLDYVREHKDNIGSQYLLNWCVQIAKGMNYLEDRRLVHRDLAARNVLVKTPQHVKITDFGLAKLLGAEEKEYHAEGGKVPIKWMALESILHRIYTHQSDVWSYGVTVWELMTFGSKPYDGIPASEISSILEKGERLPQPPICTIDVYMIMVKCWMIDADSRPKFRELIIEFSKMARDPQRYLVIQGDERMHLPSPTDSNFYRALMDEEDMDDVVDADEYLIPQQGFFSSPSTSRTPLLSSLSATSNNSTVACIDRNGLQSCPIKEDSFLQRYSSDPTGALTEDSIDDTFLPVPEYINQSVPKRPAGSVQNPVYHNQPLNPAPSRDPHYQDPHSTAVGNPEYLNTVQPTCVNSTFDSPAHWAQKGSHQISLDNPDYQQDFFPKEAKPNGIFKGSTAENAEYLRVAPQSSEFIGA
Sequence of Torsin-1A-interacting protein 1 (Homo sapiens) (Q5JTV8 whole entry, looked up): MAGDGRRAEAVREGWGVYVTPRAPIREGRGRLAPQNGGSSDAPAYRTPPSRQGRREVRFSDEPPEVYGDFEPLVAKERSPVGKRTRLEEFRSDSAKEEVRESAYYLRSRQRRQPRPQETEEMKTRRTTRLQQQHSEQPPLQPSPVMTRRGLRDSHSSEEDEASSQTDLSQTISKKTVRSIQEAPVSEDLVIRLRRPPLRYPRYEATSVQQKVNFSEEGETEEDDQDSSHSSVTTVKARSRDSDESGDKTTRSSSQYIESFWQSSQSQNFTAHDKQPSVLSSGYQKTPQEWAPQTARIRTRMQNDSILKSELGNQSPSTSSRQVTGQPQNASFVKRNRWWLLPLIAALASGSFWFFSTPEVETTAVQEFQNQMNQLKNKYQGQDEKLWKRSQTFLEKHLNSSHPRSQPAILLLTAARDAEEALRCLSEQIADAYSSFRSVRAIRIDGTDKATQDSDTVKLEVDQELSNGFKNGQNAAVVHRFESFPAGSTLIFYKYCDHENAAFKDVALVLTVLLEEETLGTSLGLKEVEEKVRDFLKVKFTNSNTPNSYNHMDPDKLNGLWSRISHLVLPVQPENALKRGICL
Sequence of Fibroblast growth factor 10 (Homo sapiens) (O15520 whole entry, looked up): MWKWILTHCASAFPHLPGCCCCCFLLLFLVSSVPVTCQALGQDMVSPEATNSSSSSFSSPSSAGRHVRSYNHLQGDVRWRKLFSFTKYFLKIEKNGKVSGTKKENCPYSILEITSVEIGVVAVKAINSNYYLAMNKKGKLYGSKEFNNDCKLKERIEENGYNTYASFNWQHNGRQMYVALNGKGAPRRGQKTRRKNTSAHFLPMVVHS
Sequence of Dickkopf-related protein 1 (Homo sapiens) (O94907 whole entry, looked up): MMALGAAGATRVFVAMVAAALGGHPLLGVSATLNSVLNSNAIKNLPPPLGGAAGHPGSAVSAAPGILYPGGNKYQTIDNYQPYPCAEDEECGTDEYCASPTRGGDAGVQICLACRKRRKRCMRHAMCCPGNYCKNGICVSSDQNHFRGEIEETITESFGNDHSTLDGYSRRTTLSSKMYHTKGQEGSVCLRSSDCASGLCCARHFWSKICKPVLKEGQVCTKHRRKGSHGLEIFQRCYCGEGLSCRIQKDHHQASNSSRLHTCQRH
Sequence of Left-right determination factor 2 (Homo sapiens) (O00292 whole entry, looked up): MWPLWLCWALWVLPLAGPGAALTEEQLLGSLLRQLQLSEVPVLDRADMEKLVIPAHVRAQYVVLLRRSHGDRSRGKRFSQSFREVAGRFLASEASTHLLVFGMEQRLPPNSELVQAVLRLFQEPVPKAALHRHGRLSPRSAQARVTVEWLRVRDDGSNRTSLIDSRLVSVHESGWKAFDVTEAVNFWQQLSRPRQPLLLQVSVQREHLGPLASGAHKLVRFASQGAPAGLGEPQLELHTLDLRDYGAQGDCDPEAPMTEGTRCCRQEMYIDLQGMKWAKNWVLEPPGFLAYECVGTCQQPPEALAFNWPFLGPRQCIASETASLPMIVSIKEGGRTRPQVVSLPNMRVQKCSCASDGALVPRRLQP
Sequence of Follistatin-related protein 3 (Homo sapiens) (O95633 whole entry, looked up): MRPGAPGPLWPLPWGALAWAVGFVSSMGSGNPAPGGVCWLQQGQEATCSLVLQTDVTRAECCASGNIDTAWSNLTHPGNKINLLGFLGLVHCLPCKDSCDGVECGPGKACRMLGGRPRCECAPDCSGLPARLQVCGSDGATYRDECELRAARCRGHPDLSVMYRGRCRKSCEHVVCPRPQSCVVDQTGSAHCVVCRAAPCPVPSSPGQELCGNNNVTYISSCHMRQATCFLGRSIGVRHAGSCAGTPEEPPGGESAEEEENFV

For the molecule `NC(=O)N1C(=O)C2C(C1=O)C1C=C(c3ccc(CO)cc3)C2C(C2CC2)N1Cc1cc2c(cc1Br)OCO2` (stereo not given), the composite z-score in [1] is 0.105; in test [2] it was 0.176; in test [3], 0.691; in test [5], 0.151; in test [6], 0.314; in [7] it was -0.505. Also, the composite z-score is -0.0544 in [8]; -0.196 in [9]; 1.34 in [10]; 0.0207 in test [11]; -0.254 in test [13]; 0.438 in test [14]. Moreover, the composite z-score was 0.163 in [15]; -0.124 in test [16]; -0.0146 in [17]; -0.0689 in test [18]; 1.11 in [19]; 0.55 in [20]. Further, the z-score was -0.87 (inactive) in test [4] and -1.03 in test [12].

In the case of `C=CCC(OC(C)=O)[C@@H]1[C@@H](N(Cc2cccc3ccccc23)C(=O)Cc2ccc(OC)cc2)c2cc(OCCCO)ccc2N1C(=O)Cc1ccc(OC)cc1` (stereo not given in full), the composite z-score was -0.247 in test [1]; 0.199 in test [2]; 0.373 in test [3]; -0.0161 in test [5]; -0.45 in test [6]; 0.015 in test [7]. In addition, the composite z-score is -0.134 in test [8]; 0.0484 in test [9]; 1.21 in test [10]; -0.05 in [11]; 0.119 in test [13]; -0.294 in test [14]. In addition, the composite z-score is 0.14 in [15]; -0.014 in test [16]; -0.153 in test [17]; 0.277 in test [18]; -0.0539 in test [19]; 0.476 in test [20]. Further, the z-score in test [4] was -0.768 (inactive); in [12], 0.217.

As for `CC(C)N1C(=O)c2ccccc2[C@@H](C(=O)NCc2ccccc2)[C@@H]1c1ccc(CO)cc1`, the composite z-score in test [1] was 1.05; in test [2], 0.326; in test [3] it was 0.932; in [5], -0.844; in test [6], 0.192; in [7] it was -0.183. The composite z-score in test [8] was -0.0398; in test [9], -0.319; in [10] it was 0.481; in [11], 0.319; in test [13] it was -0.514; in test [14] it was -0.808. For the same molecule, the composite z-score in test [15] is 0.306; in test [16], -0.178; in [17] it was -0.203; in [18] it was 0.198; in [19], 0.481; in test [20], -1.92. Further, the z-score in [4] is -0.242 (inactive); in [12], 0.313.

As for `COCCCN1C(=O)[C@@]2(Cc3ccccc31)c1ccccc1C(=O)N(Cc1ccccc1Cl)[C@H]2c1ccc(CO)cc1`, the composite z-score in test [1] is -0.482; in test [2], 0.337; in test [3], 0.775; in test [5], -0.129; in test [6], -0.542; in [7], -0.406. The composite z-score was -0.397 in test [8]; -0.685 in [9]; 1.04 in test [10]; -0.199 in [11]; -0.222 in [13]; -0.217 in test [14]. Further, the composite z-score in [15] is -0.12; in test [16] it was 0.0044; in [17], -0.0066; in test [18], 0.206; in test [19] it was 0.167; in test [20], -0.342. The z-score is -0.471 (inactive) in test [4] and -0.326 in test [12].

In the case of `CCOC(=O)C[C@H]1[C@H](OC(=O)Cc2ccc3c(c2)OCO3)[C@@H](NC(=O)c2ccc3ccccc3c2)c2cc(OCCCO)ccc2N1C(=O)c1ccc2ccccc2n1`, the composite z-score in test [1] is 0.114; in test [2] it was -0.0522; in [3], -0.0322; in test [5] it was 0.18; in test [6], 0.0646; in [7], 0.118. In addition, the composite z-score is 0.161 in test [8]; 0.121 in test [9]; 0.0739 in test [10]; -0.13 in test [11]; 0.0822 in test [13]; 1.05 in test [14]. For the same molecule, the composite z-score in test [15] was 0.691; in test [16] it was -0.124; in test [17] it was -0.0769; in [18], -0.171; in [19], 1.15; in test [20], 1.15. The z-score in test [4] was -3.47 (inactive); in test [12] it was -1.43.

`CC(C)[Si](C#C[Si](C(C)C)(C(C)C)C(C)C)(O[C@H](C)c1cn([C@H](C)c2ccccc2)nn1)C(C)C`: the composite z-score in test [1] is 0.366; in test [2] it was 0.106; in test [3], 0.351; in [5], 0.597; in test [6], 0.339; in test [7], 0.292. In addition, the composite z-score in test [8] was 0.806; in [9], 0.538; in test [10], -0.269; in [11], 0.946; in test [13] it was 0.188; in [14] it was 0.242. The composite z-score was -0.479 in test [15]; -0.131 in test [16]; -0.138 in test [17]; 0.444 in test [18]; 0.245 in test [19]; 0.833 in test [20]. The z-score in [4] is -1.8 (inactive); in test [12], 0.0537.

The record behind these values is PubChem BioAssay.
